This note sets out measurements from PubChem BioAssay (NCATS).

Results filed as inconclusive are left out. Values without a mark were called inactive. Calls of active or inactive are those of the source. Calls come from the whole dose curve; as a rule, active = well fitted curve in the direction sought with a large enough effect; inconclusive = small, poorly fitted or top-dose-only effect, or another doubt; inactive = no such curve, though single readings can be large; an effect the other way counts as inactive or inconclusive.

Assay [1] deals with Rap guanine nucleotide exchange factor 3 (Homo sapiens) (UniProt O95398). Kind of assay: Confirmatory qHTS for antagonist of cAMP-regulated guanine nucleotide exchange factor 3 (EPAC1) (AID 1645880). Note: nearly all actives have a fitted effect of over 55% in size. Note: potency is the fitted concentration of half-maximal effect. The method, boiled down:
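Released BODIPY-GDP fluoresces less than Rap1-bound BODIPY-GDP; the signal is followed at 480/540 nm at 5-min intervals over 30 min, after 5 min at room temperature. Reactions contain 100 nM EPAC1, 250 nM RAP1B-BODIPY-GDP and 50 uM GDP; results are normalized to ATA and DMSO.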
A general note: Quantitative high-throughput screening tests each substance at several concentrations.

The target is the same in assay [2]. The experiment in a line: Confirmatory qHTS for agonist of cAMP-regulated guanine nucleotide exchange factor 3 (EPAC1) (AID 1645881).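 For activation: EPAC1 catalysed release of BODIPY-GDP from Rap1B seen as fluorescence loss; 100% = effect of cAMP agonist control.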 Note: nearly all actives have a fitted effect of over 75% in size. Note: potency is the fitted concentration of half-maximal effect.
The target of assay [3] is Rap guanine nucleotide exchange factor 4 (Homo sapiens) (UniProt Q8WZA2). The experiment in a line: Confirmatory qHTS for agonist of cAMP-regulated guanine nucleotide exchange factor 4 (EPAC2) (AID 1645884). For activation: % is set by controls: 0 for no effect and ±100 for the full control effect.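 Note: nucleotide exchange releases bodipy-GDP from Rap1 and this lowers its fluorescence; nearly all actives have a fitted effect of over 65% in size.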 Note: potency is the fitted concentration of half-maximal effect.
Chain of Rap guanine nucleotide exchange factor 4 (Homo sapiens) (Q8WZA2 whole entry, looked up): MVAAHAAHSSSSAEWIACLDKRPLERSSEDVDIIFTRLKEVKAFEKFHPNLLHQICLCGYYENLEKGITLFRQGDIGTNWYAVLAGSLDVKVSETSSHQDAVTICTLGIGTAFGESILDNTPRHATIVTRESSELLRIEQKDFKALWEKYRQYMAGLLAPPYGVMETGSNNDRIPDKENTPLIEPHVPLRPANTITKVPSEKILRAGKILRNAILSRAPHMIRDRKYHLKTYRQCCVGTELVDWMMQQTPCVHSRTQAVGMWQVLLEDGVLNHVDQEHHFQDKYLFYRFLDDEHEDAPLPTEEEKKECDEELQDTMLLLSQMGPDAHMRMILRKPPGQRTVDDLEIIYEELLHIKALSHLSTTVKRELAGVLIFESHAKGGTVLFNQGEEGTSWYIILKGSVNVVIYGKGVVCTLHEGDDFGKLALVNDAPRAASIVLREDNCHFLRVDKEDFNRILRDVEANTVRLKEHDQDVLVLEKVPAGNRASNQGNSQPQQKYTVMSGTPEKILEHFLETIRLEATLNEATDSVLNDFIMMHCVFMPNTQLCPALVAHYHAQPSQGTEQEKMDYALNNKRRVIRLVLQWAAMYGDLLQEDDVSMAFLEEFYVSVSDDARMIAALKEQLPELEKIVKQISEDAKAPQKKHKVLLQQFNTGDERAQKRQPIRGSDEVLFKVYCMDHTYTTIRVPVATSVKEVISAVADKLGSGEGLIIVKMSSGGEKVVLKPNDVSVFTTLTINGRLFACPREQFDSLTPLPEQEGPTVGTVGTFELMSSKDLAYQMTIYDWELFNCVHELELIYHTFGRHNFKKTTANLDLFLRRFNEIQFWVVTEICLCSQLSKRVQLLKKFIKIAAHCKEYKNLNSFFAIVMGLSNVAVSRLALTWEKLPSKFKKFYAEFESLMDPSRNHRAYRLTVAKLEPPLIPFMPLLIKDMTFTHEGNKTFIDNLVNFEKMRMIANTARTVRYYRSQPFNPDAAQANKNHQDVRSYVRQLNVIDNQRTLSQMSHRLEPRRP
For assay [4] the target is unchanged. The experiment in a line: Confirmatory qHTS for antagonist of cAMP-regulated guanine nucleotide exchange factor 4 (EPAC2) (AID 1645885). For activity change, negative = inhibition: % is set by controls: 0 for no effect and ±100 for the full control effect. Note: nearly all actives have a fitted effect of over 25% in size. Note: potency is the fitted concentration of half-maximal effect.
Assay [5] concerns the target Rap guanine nucleotide exchange factor 3 (Homo sapiens) (UniProt O95398). Kind of assay: Counterscreen qHTS for antagonist of cAMP-regulated guanine nucleotide exchange factor 3 (EPAC1) (AID 1645888). Note: % of control where 0% means no effect. The method, boiled down:
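Measured: fluorescence of BODIPY-GDP bound to Rap1B, which falls as exchange proceeds. Conditions include 50 uM competing GDP, 5 and 30 min reads, and a later cAMP challenge for antagonist detection.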

Chain of Rap guanine nucleotide exchange factor 3 (Homo sapiens) (O95398 whole entry, looked up): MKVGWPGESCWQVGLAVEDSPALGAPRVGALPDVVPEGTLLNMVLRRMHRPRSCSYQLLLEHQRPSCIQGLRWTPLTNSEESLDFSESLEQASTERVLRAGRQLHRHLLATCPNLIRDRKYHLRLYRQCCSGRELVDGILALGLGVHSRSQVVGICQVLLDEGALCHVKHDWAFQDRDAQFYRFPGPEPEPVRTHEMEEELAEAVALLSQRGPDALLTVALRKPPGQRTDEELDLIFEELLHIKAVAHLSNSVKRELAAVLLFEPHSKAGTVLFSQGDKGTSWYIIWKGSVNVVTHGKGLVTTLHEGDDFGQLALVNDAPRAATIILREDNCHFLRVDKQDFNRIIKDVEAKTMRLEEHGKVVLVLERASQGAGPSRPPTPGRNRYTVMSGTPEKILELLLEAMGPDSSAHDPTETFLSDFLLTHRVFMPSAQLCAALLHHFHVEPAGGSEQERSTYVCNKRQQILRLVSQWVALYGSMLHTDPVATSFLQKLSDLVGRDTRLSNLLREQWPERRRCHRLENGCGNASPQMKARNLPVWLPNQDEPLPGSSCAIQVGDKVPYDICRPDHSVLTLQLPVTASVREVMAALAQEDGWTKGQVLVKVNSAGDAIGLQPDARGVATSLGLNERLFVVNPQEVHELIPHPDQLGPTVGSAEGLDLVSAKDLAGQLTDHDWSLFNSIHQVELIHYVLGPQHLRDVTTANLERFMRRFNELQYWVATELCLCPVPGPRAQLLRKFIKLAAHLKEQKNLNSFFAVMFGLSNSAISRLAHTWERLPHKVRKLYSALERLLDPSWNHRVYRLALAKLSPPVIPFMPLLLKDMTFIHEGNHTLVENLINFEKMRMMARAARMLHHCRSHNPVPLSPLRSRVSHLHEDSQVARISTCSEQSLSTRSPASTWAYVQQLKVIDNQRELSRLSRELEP

Consider `Cc1ccc(CNC(=O)COc2ccccc2-c2ccccc2)cc1`, for which the Potency entry in assay [1], in assay [2] and in assay [4] was “inactive” throughout. The activation in assay [3] was 2.73% [at 17.1 µM, percent relative to cAMP agonist control]. In addition, the activity change, negative = inhibition in assay [5] was 0.587% [at 30.8 µM].

In the case of `O=C(/C=C/c1ccco1)Nc1ccc(Cl)c(-c2nc3cc(Cl)ccc3o2)c1`, in assay [1], the Potency was 75.7 µM (active). Besides, the Potency entry in assay [2], in assay [3], in assay [4] and in assay [5] was “inactive” in each case.

As for `O=C(Nc1ccccc1N1CCOCC1)c1cccc2c(Br)cccc12`, the Potency result in assay [1], in assay [2], in assay [3], in assay [4] and in assay [5] was “inactive” throughout.

Take `CC(C)OC(=O)/C(=C/c1ccc2c(c1)c1ccccc1n2C)NC(=O)c1ccccc1`: the Potency result in assay [1], in assay [2], in assay [3], in assay [4] and in assay [5] was “inactive” throughout.

As for `O=C(O)CN1C(=O)/C(=C\c2cc(Br)ccc2OCc2ccccc2F)SC1=S`, the Potency in assay [1] was 35.5 µM (active). Moreover, the Potency entry in assay [2] and in assay [4] was “inactive” in each case. The activation in assay [3] is 4.56% [at 17.1 µM, percent relative to cAMP agonist control]. In addition, the activity change, negative = inhibition in assay [5] is 18.9% [at 30.8 µM].

In the case of `CCCCn1c(N)c(N(CCOC)C(=O)c2ccc(C)c(S(=O)(=O)N3CCCCC3)c2)c(=O)[nH]c1=O`, the Potency entry in assay [1], in assay [2], in assay [3], in assay [4] and in assay [5] was “inactive” each time.

As for `O=C(Cc1ccccc1Cl)Nc1ccc(S(=O)(=O)Nc2nccs2)cc1`, the Potency entry in assay [1], in assay [2], in assay [3], in assay [4] and in assay [5] was “inactive” in each case.

On to `CC1(C)Cc2c(C#N)c(N3CCN(C(=O)c4ccccc4Cl)CC3)nc(-c3ccco3)c2CS1`, for which the Potency in assay [1] is 26.9 µM (active). Further, the Potency entry in assay [2], in assay [3], in assay [4] and in assay [5] was “inactive” each time.

Take `CCOC(=O)Cc1nnc(NC(=O)CSc2nnc3c(n2)[nH]c2ccccc23)s1`: the Potency in assay [1] is 44.7 µM (active). Further, the Potency entry in assay [2] and in assay [4] was “inactive” each time. Besides, the activation in assay [3] is 6.98% [at 17.1 µM, percent relative to cAMP agonist control]. In addition, in assay [5], the activity change, negative = inhibition was -37.4% [at 30.8 µM].

For the compound `Cc1ccc(CN2C(=O)CSC2c2ccccc2F)cc1` (stereo not given), the Potency entry in assay [1], in assay [2], in assay [3] and in assay [5] was “inactive” each time. In assay [4], the Potency is 33.8 µM (active).

Turning to `COc1ccc(Cl)cc1N(C)C(=O)Cc1noc2ccc(C)cc12`, the Potency result in assay [1], in assay [2], in assay [3], in assay [4] and in assay [5] was “inactive” throughout.

`CC(Oc1ccc(-c2nnco2)cc1)C(=O)N1CCOCC1` (stereo not given): the Potency result in assay [1], in assay [2], in assay [3], in assay [4] and in assay [5] was “inactive” each time.

Regarding `O=C(CNC(=O)c1sc2ccccc2c1Cl)Nc1ccccc1F`, the Potency entry in assay [1], in assay [2] and in assay [4] was “inactive” each time. In assay [3], the activation is 11.8% [at 17.1 µM, percent relative to cAMP agonist control]. Also, the activity change, negative = inhibition in assay [5] was -19.6% [at 30.8 µM].

For the compound `CCOc1ccccc1NC1c2ccccc2C(=O)N1Cc1ccco1` (stereo not given), the Potency entry in assay [1], in assay [2], in assay [3], in assay [4] and in assay [5] was “inactive” in each case.

Take `O=C(/C=C/c1ccco1)Nc1cccc(C(=O)Nc2ccccc2C(=O)O)c1`: in assay [1], the Potency is 3.98 µM (active). The Potency entry in assay [2] and in assay [4] was “inactive” each time. In addition, in assay [3], the activation is 3.49% [at 17.1 µM, percent relative to cAMP agonist control]. Besides, the activity change, negative = inhibition in assay [5] is 19% [at 30.8 µM].

With `COc1ccc(C(C#N)N2N=C(C)CC2c2ccccc2)cc1` (stereo not given), the Potency entry in assay [1], in assay [2], in assay [3] and in assay [5] was “inactive” each time. The Potency in assay [4] is 47.8 µM (active).

In the case of `O=C1CNC(=O)c2c(nc3n2CCC3)N1`, the Potency result in assay [1], in assay [2], in assay [3], in assay [4] and in assay [5] was “inactive” in each case.

Turning to `CN(Cc1ccccc1)c1ncnc2onc(-c3ccc(F)cc3)c12`, the Potency result in assay [1], in assay [2], in assay [3], in assay [4] and in assay [5] was “inactive” each time.

Turning to `O=C(c1ccco1)N(Cc1ccc([N+](=O)[O-])cc1)c1ccc(Cl)cc1`, the Potency result in assay [1], in assay [2], in assay [3], in assay [4] and in assay [5] was “inactive” throughout.

As for `CCOc1ccc(/C(C)=N/NC(=O)C(OC)c2ccccc2)cc1` (stereo not given), the Potency entry in assay [1], in assay [2], in assay [3], in assay [4] and in assay [5] was “inactive” throughout.

Consider `COc1ccc(OC)c(N=Cc2c(O)c3ccccc3oc2=O)c1`, for which the Potency result in assay [1], in assay [4] and in assay [5] was “inactive” each time. Also, the Potency in assay [2] was 112 µM (active); in assay [3], 89.1 µM (active).

Take `N#Cc1cc2c(=O)n3ccccc3nc2n(-c2nnc(SCc3ccccc3Cl)s2)c1=O`: the Potency entry in assay [1], in assay [2], in assay [3], in assay [4] and in assay [5] was “inactive” in each case.

For the compound `CCOC(=O)CSc1nc(C)c2cc(C)c(C)cc2n1`, the Potency entry in assay [1], in assay [2], in assay [3], in assay [4] and in assay [5] was “inactive” in each case.

`CC(C)(C)NC(=O)NC(=O)CN1CCc2ccccc21`: the Potency result in assay [1], in assay [2] and in assay [4] was “inactive” throughout. Further, in assay [3], the activation is 4.54% [at 17.1 µM, percent relative to cAMP agonist control]. In addition, the activity change, negative = inhibition in assay [5] was 5.54% [at 30.8 µM].

For `COc1cc(/C=C(/C#N)c2nc(-c3cc4ccccc4oc3=O)cs2)ccc1O`, the Potency result in assay [1], in assay [2], in assay [3] and in assay [5] was “inactive” throughout. The outcome in assay [4] was “inactive [at 12.7 µM]”.
